Publication PMC7862700, “An all-to-all approach to the identification of sequence-specific readers for epigenetic DNA modifications on cytosine”

What was measured:
Assay in all cases: DAPPL (digital affinity profiling via proximity ligation, sequencing); 10 mM Tris-HCl pH 7.5, 50 mM NaCl, 1 mM DTT, 4% glycerol, room temperature, 30 min; GST-TFs on glutathione beads, 16-mer random dsDNA library, 0.1% formaldehyde crosslink after washing; high values mean tight binding
Details in all cases: protein: recombinant; tags: N-terminal GST; dsDNA, one strand shown
ERF = molecular target: T1, ERF (Homo sapiens, UniProt P50548 1-548)
T1 sequence: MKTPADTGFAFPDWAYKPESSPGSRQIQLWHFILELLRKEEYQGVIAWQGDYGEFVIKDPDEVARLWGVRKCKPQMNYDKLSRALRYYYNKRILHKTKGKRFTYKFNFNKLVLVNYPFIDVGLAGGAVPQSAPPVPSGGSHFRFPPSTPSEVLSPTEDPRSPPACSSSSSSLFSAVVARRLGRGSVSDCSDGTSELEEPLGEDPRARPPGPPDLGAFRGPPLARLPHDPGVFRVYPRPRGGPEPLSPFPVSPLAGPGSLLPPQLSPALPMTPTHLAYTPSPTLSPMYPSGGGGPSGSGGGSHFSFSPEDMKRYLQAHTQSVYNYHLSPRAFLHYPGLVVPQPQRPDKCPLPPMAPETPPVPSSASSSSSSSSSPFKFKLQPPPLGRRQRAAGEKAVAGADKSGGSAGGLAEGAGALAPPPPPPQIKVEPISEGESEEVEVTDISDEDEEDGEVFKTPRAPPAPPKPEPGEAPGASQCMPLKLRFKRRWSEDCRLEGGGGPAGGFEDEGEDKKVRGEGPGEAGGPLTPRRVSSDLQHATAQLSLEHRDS
Method in brief: (§1)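 Binding signal is defined as a hexamer's read frequency for one factor over its frequency for the tag-only sample. To obtain reads, GST-fused human transcription factors were expressed in yeast, captured on glutathione beads, barcoded with DNA and pooled with that sample. Pools met 200 nmole of a 16-mer random double-stranded DNA library in Tris/NaCl/DTT/glycerol buffer for 30 min at room temperature before washing, 0.1% formaldehyde crosslinking, proximity ligation (BsaI/T4 ligase, 1 h, 37 °C), PCR and Illumina NextSeq500 sequencing.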

ETV3L = molecular target: T2, ETV3L (Homo sapiens, UniProt Q6ZN32 1-361)
T2 sequence: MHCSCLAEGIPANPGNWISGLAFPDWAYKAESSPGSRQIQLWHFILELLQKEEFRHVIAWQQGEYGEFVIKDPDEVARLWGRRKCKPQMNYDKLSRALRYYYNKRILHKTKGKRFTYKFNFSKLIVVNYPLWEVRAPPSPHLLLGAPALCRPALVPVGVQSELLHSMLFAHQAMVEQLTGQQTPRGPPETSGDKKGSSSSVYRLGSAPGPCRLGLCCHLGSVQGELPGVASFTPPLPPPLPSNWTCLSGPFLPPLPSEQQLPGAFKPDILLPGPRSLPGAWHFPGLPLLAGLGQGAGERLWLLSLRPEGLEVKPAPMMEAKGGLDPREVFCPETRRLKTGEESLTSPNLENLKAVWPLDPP
Method in brief: as §1

ETS2 = molecular target: T3, ETS2 (Homo sapiens, UniProt P15036 1-469)
T3 sequence: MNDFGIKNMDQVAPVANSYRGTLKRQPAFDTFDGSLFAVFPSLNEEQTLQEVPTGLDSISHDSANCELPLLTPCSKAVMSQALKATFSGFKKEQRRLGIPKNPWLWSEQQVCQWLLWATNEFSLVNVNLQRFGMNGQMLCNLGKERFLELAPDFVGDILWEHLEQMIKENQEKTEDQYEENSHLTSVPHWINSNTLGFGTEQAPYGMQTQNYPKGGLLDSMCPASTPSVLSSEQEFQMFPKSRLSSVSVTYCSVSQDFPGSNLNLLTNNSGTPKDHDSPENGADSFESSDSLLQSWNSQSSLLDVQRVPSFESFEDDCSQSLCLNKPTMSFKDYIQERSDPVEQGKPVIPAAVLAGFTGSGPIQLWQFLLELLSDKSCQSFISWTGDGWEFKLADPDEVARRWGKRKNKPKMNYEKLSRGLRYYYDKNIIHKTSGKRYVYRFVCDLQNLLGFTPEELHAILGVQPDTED
Method in brief: as §1

SPDEF = molecular target: T4, SPDEF (Homo sapiens, UniProt O95238 1-335)
T4 sequence: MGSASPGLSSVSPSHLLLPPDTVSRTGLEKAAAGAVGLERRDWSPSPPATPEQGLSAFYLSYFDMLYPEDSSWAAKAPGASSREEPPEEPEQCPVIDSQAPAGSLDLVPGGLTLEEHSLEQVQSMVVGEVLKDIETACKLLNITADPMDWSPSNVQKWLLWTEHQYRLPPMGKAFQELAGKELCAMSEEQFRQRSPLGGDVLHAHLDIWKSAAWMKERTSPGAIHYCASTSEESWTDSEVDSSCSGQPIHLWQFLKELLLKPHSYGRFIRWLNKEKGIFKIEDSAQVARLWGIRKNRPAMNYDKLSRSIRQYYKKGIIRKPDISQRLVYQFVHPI
Method in brief: as §1

ETV7 = molecular target: T5, ETV7 (Homo sapiens, UniProt Q9Y603 1-341)
T5 sequence: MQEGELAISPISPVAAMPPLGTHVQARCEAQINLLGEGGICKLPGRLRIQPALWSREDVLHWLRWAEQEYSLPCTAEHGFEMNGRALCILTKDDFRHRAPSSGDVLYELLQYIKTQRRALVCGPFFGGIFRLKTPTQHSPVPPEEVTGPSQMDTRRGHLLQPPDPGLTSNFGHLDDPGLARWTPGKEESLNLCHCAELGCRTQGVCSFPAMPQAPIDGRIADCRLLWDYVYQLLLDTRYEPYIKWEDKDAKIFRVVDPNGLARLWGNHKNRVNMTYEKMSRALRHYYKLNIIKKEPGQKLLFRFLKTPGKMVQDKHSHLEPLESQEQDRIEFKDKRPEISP
Method in brief: as §1

ELF5 = molecular target: T6, ELF5 (Homo sapiens, UniProt Q9UKW6-2 1-255)
T6 sequence: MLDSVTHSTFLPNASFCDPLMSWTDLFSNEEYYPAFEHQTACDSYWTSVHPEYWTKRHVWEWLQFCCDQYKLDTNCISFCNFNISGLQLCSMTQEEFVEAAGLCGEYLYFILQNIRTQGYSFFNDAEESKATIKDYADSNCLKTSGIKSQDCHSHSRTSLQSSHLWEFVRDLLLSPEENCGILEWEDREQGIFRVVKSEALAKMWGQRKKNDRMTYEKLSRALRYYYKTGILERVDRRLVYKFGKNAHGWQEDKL
Method in brief: as §1

ETV3 = molecular target: T7, ETV3 (Homo sapiens, UniProt P41162-2 1-143)
T7 sequence: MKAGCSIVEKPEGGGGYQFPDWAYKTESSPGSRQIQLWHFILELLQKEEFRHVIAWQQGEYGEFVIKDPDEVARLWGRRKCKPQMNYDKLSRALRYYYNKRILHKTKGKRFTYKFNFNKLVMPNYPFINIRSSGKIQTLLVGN
Method in brief: as §1

ETV6 = ETV6 (Homo sapiens, UniProt P41212 1-452)
ETV6, sequence (P41212 whole entry): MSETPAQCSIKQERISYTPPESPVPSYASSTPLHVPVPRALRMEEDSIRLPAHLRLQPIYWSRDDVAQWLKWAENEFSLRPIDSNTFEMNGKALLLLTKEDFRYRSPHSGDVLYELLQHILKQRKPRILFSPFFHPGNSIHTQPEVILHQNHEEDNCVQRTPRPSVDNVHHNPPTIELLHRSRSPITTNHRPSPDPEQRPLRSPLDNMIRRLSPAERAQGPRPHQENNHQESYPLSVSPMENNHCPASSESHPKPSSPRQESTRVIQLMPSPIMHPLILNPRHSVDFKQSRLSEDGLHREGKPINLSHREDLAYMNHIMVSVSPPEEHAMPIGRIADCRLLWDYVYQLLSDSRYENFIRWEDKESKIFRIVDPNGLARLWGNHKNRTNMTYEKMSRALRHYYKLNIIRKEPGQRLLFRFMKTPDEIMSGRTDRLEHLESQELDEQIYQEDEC
Method in brief: as §1

Sequence | binding signal (ERF) | binding signal (ETV3L) | binding signal (ETS2) | binding signal (SPDEF) | binding signal (ETV7) | binding signal (ELF5) | binding signal (ETV3) | binding signal (ETV6)
CCGTCT | 1.28 fold enrichment (6-mer frequency, TF over GST control) | 1.4 fold enrichment (6-mer frequency, TF over GST control) | 1.29 fold enrichment (6-mer frequency, TF over GST control) | 1.42 fold enrichment (6-mer frequency, TF over GST control) | 1.26 fold enrichment (6-mer frequency, TF over GST control) | 1.39 fold enrichment (6-mer frequency, TF over GST control) | 1.36 fold enrichment (6-mer frequency, TF over GST control) | 1.39 fold enrichment (6-mer frequency, TF over GST control)
CCGTTT | 1.33 fold enrichment (6-mer frequency, TF over GST control) | 1.45 fold enrichment (6-mer frequency, TF over GST control) | 1.4 fold enrichment (6-mer frequency, TF over GST control) | 1.57 fold enrichment (6-mer frequency, TF over GST control) | 1.49 fold enrichment (6-mer frequency, TF over GST control) | 1.51 fold enrichment (6-mer frequency, TF over GST control) | 1.52 fold enrichment (6-mer frequency, TF over GST control) | 1.53 fold enrichment (6-mer frequency, TF over GST control)
AAACTC | 1.24 fold enrichment (6-mer frequency, TF over GST control) | 1.17 fold enrichment (6-mer frequency, TF over GST control) | 1.19 fold enrichment (6-mer frequency, TF over GST control) | 1.07 fold enrichment (6-mer frequency, TF over GST control) | 1.24 fold enrichment (6-mer frequency, TF over GST control) | 1.21 fold enrichment (6-mer frequency, TF over GST control) | 1.15 fold enrichment (6-mer frequency, TF over GST control) | 1.25 fold enrichment (6-mer frequency, TF over GST control)
ACGAAT | 1.17 fold enrichment (6-mer frequency, TF over GST control) | 1.15 fold enrichment (6-mer frequency, TF over GST control) | 1.1 fold enrichment (6-mer frequency, TF over GST control) | 1.13 fold enrichment (6-mer frequency, TF over GST control) | 1.23 fold enrichment (6-mer frequency, TF over GST control) | 1.11 fold enrichment (6-mer frequency, TF over GST control) | 1.11 fold enrichment (6-mer frequency, TF over GST control) | 1.11 fold enrichment (6-mer frequency, TF over GST control)
AACTGG | 1.18 fold enrichment (6-mer frequency, TF over GST control) | 1.23 fold enrichment (6-mer frequency, TF over GST control) | 1.3 fold enrichment (6-mer frequency, TF over GST control) | 1.23 fold enrichment (6-mer frequency, TF over GST control) | 1.23 fold enrichment (6-mer frequency, TF over GST control) | 1.26 fold enrichment (6-mer frequency, TF over GST control) | 1.29 fold enrichment (6-mer frequency, TF over GST control) | 1.31 fold enrichment (6-mer frequency, TF over GST control)
CATCCC | 1.2 fold enrichment (6-mer frequency, TF over GST control) | 1.26 fold enrichment (6-mer frequency, TF over GST control) | 1.33 fold enrichment (6-mer frequency, TF over GST control) | 1.47 fold enrichment (6-mer frequency, TF over GST control) | 1.2 fold enrichment (6-mer frequency, TF over GST control) | 1.44 fold enrichment (6-mer frequency, TF over GST control) | 1.16 fold enrichment (6-mer frequency, TF over GST control) | 1.24 fold enrichment (6-mer frequency, TF over GST control)
ACTTTC | 1.63 fold enrichment (6-mer frequency, TF over GST control) | 1.59 fold enrichment (6-mer frequency, TF over GST control) | 1.6 fold enrichment (6-mer frequency, TF over GST control) | 1.51 fold enrichment (6-mer frequency, TF over GST control) | 1.51 fold enrichment (6-mer frequency, TF over GST control) | 1.74 fold enrichment (6-mer frequency, TF over GST control) | 1.63 fold enrichment (6-mer frequency, TF over GST control) | 1.57 fold enrichment (6-mer frequency, TF over GST control)
AAGTCC | 1.08 fold enrichment (6-mer frequency, TF over GST control) | 1.21 fold enrichment (6-mer frequency, TF over GST control) | 1.27 fold enrichment (6-mer frequency, TF over GST control) | 1.4 fold enrichment (6-mer frequency, TF over GST control) | 1.23 fold enrichment (6-mer frequency, TF over GST control) | 1.34 fold enrichment (6-mer frequency, TF over GST control) | 1.37 fold enrichment (6-mer frequency, TF over GST control) | 1.2 fold enrichment (6-mer frequency, TF over GST control)
GCTCAC | 1.58 fold enrichment (6-mer frequency, TF over GST control) | 1.57 fold enrichment (6-mer frequency, TF over GST control) | 1.43 fold enrichment (6-mer frequency, TF over GST control) | 1.42 fold enrichment (6-mer frequency, TF over GST control) | 1.4 fold enrichment (6-mer frequency, TF over GST control) | 1.49 fold enrichment (6-mer frequency, TF over GST control) | 1.47 fold enrichment (6-mer frequency, TF over GST control) | 1.45 fold enrichment (6-mer frequency, TF over GST control)
CTCCTT | 1.86 fold enrichment (6-mer frequency, TF over GST control) | 1.76 fold enrichment (6-mer frequency, TF over GST control) | 1.76 fold enrichment (6-mer frequency, TF over GST control) | 1.64 fold enrichment (6-mer frequency, TF over GST control) | 1.75 fold enrichment (6-mer frequency, TF over GST control) | 1.89 fold enrichment (6-mer frequency, TF over GST control) | 1.95 fold enrichment (6-mer frequency, TF over GST control) | 1.76 fold enrichment (6-mer frequency, TF over GST control)
TAGCCT | 1.28 fold enrichment (6-mer frequency, TF over GST control) | 1.31 fold enrichment (6-mer frequency, TF over GST control) | 1.25 fold enrichment (6-mer frequency, TF over GST control) | 1.07 fold enrichment (6-mer frequency, TF over GST control) | 1.2 fold enrichment (6-mer frequency, TF over GST control) | 1.17 fold enrichment (6-mer frequency, TF over GST control) | 1.32 fold enrichment (6-mer frequency, TF over GST control) | 1.04 fold enrichment (6-mer frequency, TF over GST control)
TTAAGG | 1.16 fold enrichment (6-mer frequency, TF over GST control) | 1.09 fold enrichment (6-mer frequency, TF over GST control) | 1.1 fold enrichment (6-mer frequency, TF over GST control) | 1.28 fold enrichment (6-mer frequency, TF over GST control) | 1.12 fold enrichment (6-mer frequency, TF over GST control) | 1.26 fold enrichment (6-mer frequency, TF over GST control) | 1.16 fold enrichment (6-mer frequency, TF over GST control) | 1.06 fold enrichment (6-mer frequency, TF over GST control)
TTTAAC | 1.28 fold enrichment (6-mer frequency, TF over GST control) | 1.17 fold enrichment (6-mer frequency, TF over GST control) | 1.16 fold enrichment (6-mer frequency, TF over GST control) | 1.12 fold enrichment (6-mer frequency, TF over GST control) | 1.07 fold enrichment (6-mer frequency, TF over GST control) | 1.11 fold enrichment (6-mer frequency, TF over GST control) | 1.21 fold enrichment (6-mer frequency, TF over GST control) | 1.19 fold enrichment (6-mer frequency, TF over GST control)
AAGTAC | 1.42 fold enrichment (6-mer frequency, TF over GST control) | 1.39 fold enrichment (6-mer frequency, TF over GST control) | 1.59 fold enrichment (6-mer frequency, TF over GST control) | 1.92 fold enrichment (6-mer frequency, TF over GST control) | 1.65 fold enrichment (6-mer frequency, TF over GST control) | 1.69 fold enrichment (6-mer frequency, TF over GST control) | 1.62 fold enrichment (6-mer frequency, TF over GST control) | 1.85 fold enrichment (6-mer frequency, TF over GST control)
TCGCTA | 1.16 fold enrichment (6-mer frequency, TF over GST control) | 1.09 fold enrichment (6-mer frequency, TF over GST control) | 1.06 fold enrichment (6-mer frequency, TF over GST control) | 1.03 fold enrichment (6-mer frequency, TF over GST control) | 1.12 fold enrichment (6-mer frequency, TF over GST control) | 1.06 fold enrichment (6-mer frequency, TF over GST control) | 1.01 fold enrichment (6-mer frequency, TF over GST control) | 1.04 fold enrichment (6-mer frequency, TF over GST control)
